The text below walks through data of PubChem BioAssay (Tox21).

The structures appear in SMILES notation. Inconclusive results are not listed. A call without a number means that no potency is given here. Activity calls are given as the source filed them. The call rests on the fitted dose curve; in most records, active means well fitted cell-killing curve with a large enough effect in the repeat runs; inconclusive means weak or mixed curves, or effect the other way; inactive means flat fitted curve, though single readings scatter.

The assay can be described thus: qHTS RealTime-Glo MT Cell Viability Assay in HepG2 cells - 0 hour (AID 1224889). Further: nearly all actives have a fitted effect of over 50% in size. Conditions: RealTime-Glo luminescence; series mostly up to 76.8 µM. An excerpt:
U.S. Tox21 Program National Center for Advancing Translational Sciences [NCATS] NIH Chemical Genomics Center [NCGC] U.S. Environmental Protection Agency [EPA] National Institutes of Environmental Health Sciences [NIEHS] National Toxicology Program [NTP] U.S. Food and Drug Administration [FDA] Tox21 Assay Overview: Measure of cell viability is critical in the cell-base assay. Analysis of cell viability is necessary for the characterization of cell responses to cytotoxic drugs and environmental stress. A RealTime-Glo MT Cell Viability Assay to monitor cell viability in real time of continues cell culture during 40 hours of compound treatment was used to screen Tox21 10K library compounds in HepG2 cells. The RealTime-Glo MT Cell Viability Assay is a nonlytic, homogeneous, bioluminescent method to measure cell viability in real time using a simple, plate-based method. The assay involves adding NanoLuc luciferase and a cell-permeant prosubstrate to cells in culture. Viable cells reduce the proprietary prosubstrate to generate a substrate for NanoLuc luciferase. This substrate diffuses from cells into the surrounding culture medium, where it is rapidly used by the NanoLuc Enzyme to produce a luminescent signal. The signal correlates with the number of viable cells, making the assay well suited for cytotoxicity studies.
Tox21 Assay Protocol Summary: The mixture of HepG2 cell suspension and reagents were dispensed at 600cells/6 ul/well in 1536-well tissue culture treated black solid bottom plates using a Multidrop dispenser. After the assay plates were incubated at a 37 C/5% CO2 incubator for 5 hours, 23 nL of compounds dissolved in DMSO, positive and negative controls was transferred to the assay plate by a pintool work station. The plates were incubated at 37 C for 40 hours. The luminescence intensity were measured at 0h, 8h, 16h, 24h, 32h and 40h time points using ViewLux plate reader during compound treatment.
(In qHTS, concentration-response curves come from the screen itself.)
Take `O=C(O)CCC(=O)c1ccc(-c2ccccc2)cc1`: the Potency result is “inactive”.

With `CC(C)(C(=O)c1cccnc1)c1cccnc1`, the Potency result is “inactive”.

For `CC(=O)OC(C)C[N+](C)(C)C` (stereo not given), the Potency entry is “inactive”.

In the case of `O=C(O)CCC(=O)OC[C@@H](NC(=O)C(Cl)Cl)[C@H](O)c1ccc([N+](=O)[O-])cc1`, the Potency entry is “inactive”.

As to `CCN(CC)CC(=O)Nc1c(C)cccc1C(=O)OC`, the Potency result is “inactive”.

On to `O=C(O)/C=C/c1ccc(O)c(O)c1`, for which the Potency entry is “inactive”.

As for `COc1ccc(C)cc1`, the Potency result was “inactive”.

Regarding `CCNc1nc(N)nc(Cl)n1`, the Potency entry is “inactive”.

As for `COc1ccc(C(=O)NCc2ccc(OCCN(C)C)cc2)cc1OC`, the Potency entry is “inactive”.

On to `O=C(O)CCCc1c[nH]c2ccccc12`, for which the Potency entry was “inactive”.

As to `ClC1=C(Cl)C1(Cl)Cl`, the Potency result was “inactive”.

Regarding `CN1C(CSCC(F)(F)F)Nc2cc(Cl)c(S(N)(=O)=O)cc2S1(=O)=O` (stereo not given), the Potency result was “inactive”.

For `O=C(O)CN1C(=O)c2cccc3cccc(c23)C1=O`, the Potency entry was “inactive”.

Regarding `CCCCCCCCCCCCCCCCCC(=O)OCC(CC)CCCC` (stereo not given), the Potency result was “inactive”.

With `COC(C)(C)OC`, the Potency entry was “inactive”.

Take `CCCCCCCCCCCCCOC(=O)CCSCCC(=O)OCCCCCCCCCCCCC`: the activity change, negative = cytotoxicity is -15% [at 15.8 µM] (inactive).

Turning to `Nc1ccc(N=Nc2ccc(N)cc2)cc1`, the Potency result is “inactive”.

On to `C=CCOC(=O)COCCC(C)C`, for which the Potency entry was “inactive”.

Consider `CNC1CCCN(c2c(F)cc3c(=O)c(C(=O)O)cn(C4CC4)c3c2OC)C1` (stereo not given), for which the Potency entry is “inactive”.

`Cc1cccc2sc(N)nc12`: the Potency entry was “inactive”.

Take `CCCCCC`: the Potency entry was “inactive”.

`O=C(O)c1ccc(O)cc1O`: the Potency result was “inactive”.

`CCCOC(=O)c1c(Cl)c(Cl)c(Cl)c(Cl)c1C(=O)OCCC`: the Potency entry was “inactive”.

Consider `Cc1ccc(Cl)cc1N`, for which the Potency entry is “inactive”.

With `C=Cc1ccc(OC(C)=O)cc1`, the Potency entry was “inactive”.

Consider `COc1ccc2nc(S(=O)Cc3ncc(C)c(OC)c3C)[nH]c2c1` (stereo not given), for which the Potency result was “inactive”.

`CCOC(=O)N1CCC(Nc2ccc(Cl)cc2N)CC1`: the Potency entry is “inactive”.

With `CC(C)OC(=O)c1ccccc1C(=O)OC(C)C`, the Potency entry is “inactive”.

Consider `CCCCCCCCCCCSCC(=O)O`, for which the Potency entry is “inactive”.

In the case of `CCCCCCCC(=O)Oc1c(Br)cc(C#N)cc1Br`, the Potency result was “inactive”.

Consider `O=C(O)c1cccc(C[C@@H]2COc3ccc(OCc4nc5cc(F)ccc5s4)cc3[C@@H]2O)c1`, for which the Potency result was “inactive”.

Consider `NC(=O)CCCCC(N)=O`, for which the Potency result was “inactive”.

Take `CO[C@@H]1[C@@H](OC)[C@H](C)[C@@](O)(CC(=O)O)O[C@H]1[C@H](C)[C@H]1O[C@@]2(CC[C@@](C)([C@H]3CC[C@@](C)([C@@H]4O[C@@H]([C@H]5O[C@](C)(O)[C@H](C)C[C@@H]5C)C[C@@H]4OC4C[C@H](OC)[C@@H](OC)[C@H](C)O4)O3)O2)C[C@H](O)[C@H]1C` (stereo not given in full): the Potency result was “inactive”.

As to `CC12CC3CC(C)(C1)CC(N)(C3)C2`, the Potency result is “inactive”.

For the compound `Nc1nc(-c2ccc([N+](=O)[O-])cc2)cs1`, the Potency result is “inactive”.

Consider `CCC(CO)(CO)CO`, for which the Potency result is “inactive”.

Consider `CC(C)C(O)C(C)(C)CO` (stereo not given), for which the Potency entry is “inactive”.

In the case of `CCN(CC)CCOc1ccccc1C(=O)CCc1ccccc1`, the Potency entry is “inactive”.

As for `O=CNNC=O`, the Potency result is “inactive”.

With `CCCCOCCOC(=O)c1cccnc1`, the Potency entry is “inactive”.
